# Compounds without any hit were thinned out: in the full panel of roughly 83,000, 20% have a hit.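 Note: values are percent growth. 100 is the growth of untreated cells, values between 100 and 0 indicate rising inhibition; between -100 and 0 indicates cell death.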 Unmarked numbers belong to inactive results. Active and inactive are the calls of the source. The calls were made as follows: active = growth percent below 10; inactive = the rest.
# Legend:
# Experiment in all cases: NCI-60 one-dose screen, 48 h (100 = growth as untreated, 0 = no growth, -100 = all killed)
# NCI-H23 lung = system: NCI-H23 lung
# NCI-H226 lung = system: NCI-H226 lung
# NCI-H322M lung = system: NCI-H322M lung
# HOP-62 NSCLC = system: HOP-62 NSCLC
# NCI-H460 lung = system: NCI-H460 lung
# HOP-92 NSCLC = system: HOP-92 NSCLC
# NCI-H522 lung = conditions: 10 µM unless noted
# A549/ATCC NSCLC = system: A549/ATCC NSCLC
# 786-0 renal = system: 786-0 renal
# COLO 205 colon = system: COLO 205 colon
# DU-145 prostate = system: DU-145 prostate
# K-562 leukemia = system: K-562 leukemia
# MALME-3M melanoma = system: MALME-3M melanoma
# MDA-MB-231 breast = system: MDA-MB-231 breast
# RXF 393 renal = system: RXF 393 renal
# SF-268 CNS = system: SF-268 CNS
# SF-295 CNS = system: SF-295 CNS
# SF-539 CNS = system: SF-539 CNS
# UACC-257 melanoma = conditions: 10 µM unless noted
# M14 melanoma = system: M14 melanoma
smiles,measurement,setting,value
CCN(CC)CC(C)(C)C(=O)/C=C/c1ccc(Cl)c(Cl)c1,growth,NCI-H23 lung; 10 µM unless noted,7.58% (active)
same,growth,NCI-H226 lung; 10 µM unless noted,-15.3% (active)
same,growth,NCI-H322M lung; 10 µM unless noted,22.7%
same,growth,HOP-62 NSCLC; 10 µM unless noted,46.1%
same,growth,NCI-H460 lung; 10 µM unless noted,-9.28% (active)
same,growth,HOP-92 NSCLC; 10 µM unless noted,-3.59% (active)
same,growth,NCI-H522 lung,-48.3% (active)
same,growth,A549/ATCC NSCLC; 10 µM unless noted,33.3%
same,growth,786-0 renal; 10 µM unless noted,-60.2% (active)
same,growth,COLO 205 colon; 10 µM unless noted,-53.4% (active)
same,growth,DU-145 prostate; 10 µM unless noted,-61.6% (active)
same,growth,K-562 leukemia; 10 µM unless noted,1.04% (active)
same,growth,MALME-3M melanoma; 10 µM unless noted,-52.7% (active)
same,growth,MDA-MB-231 breast; 10 µM unless noted,-48.8% (active)
same,growth,RXF 393 renal; 10 µM unless noted,-81.9% (active)
same,growth,SF-268 CNS; 10 µM unless noted,-0.0402% (active)
same,growth,SF-295 CNS; 10 µM unless noted,48.1%
same,growth,SF-539 CNS; 10 µM unless noted,-50.4% (active)
same,growth,UACC-257 melanoma,-5.04% (active)
same,growth,M14 melanoma; 10 µM unless noted,-43.5% (active)
O=C1c2ccccc2C(=O)c2sc(Nc3cccc(Cl)c3)nc21,growth,NCI-H23 lung; 10 µM unless noted,-51.4% (active)
same,growth,NCI-H226 lung; 10 µM unless noted,-44.3% (active)
same,growth,NCI-H322M lung; 10 µM unless noted,64.5%
same,growth,HOP-62 NSCLC; 10 µM unless noted,-77.3% (active)
same,growth,NCI-H460 lung; 10 µM unless noted,72.1%
same,growth,HOP-92 NSCLC; 10 µM unless noted,65.2%
same,growth,NCI-H522 lung,-32% (active)
same,growth,A549/ATCC NSCLC; 10 µM unless noted,30.7%
same,growth,786-0 renal; 10 µM unless noted,8.79% (active)
same,growth,COLO 205 colon; 10 µM unless noted,84.7%
same,growth,DU-145 prostate; 10 µM unless noted,-93.9% (active)
same,growth,K-562 leukemia; 10 µM unless noted,6.87% (active)
same,growth,MALME-3M melanoma; 10 µM unless noted,-89.9% (active)
same,growth,MDA-MB-231 breast; 10 µM unless noted,-8.62% (active)
same,growth,RXF 393 renal; 10 µM unless noted,-11.5% (active)
same,growth,SF-268 CNS; 10 µM unless noted,-7.47% (active)
same,growth,SF-295 CNS; 10 µM unless noted,66.2%
same,growth,SF-539 CNS; 10 µM unless noted,-91.5% (active)
same,growth,UACC-257 melanoma,-74.9% (active)
same,growth,M14 melanoma; 10 µM unless noted,-89.1% (active)
O=[N+]([O-])c1ccc(N=Nc2ccc(O)cc2O)cc1,growth,NCI-H23 lung; 10 µM unless noted,55.1%
same,growth,NCI-H226 lung; 10 µM unless noted,60.6%
same,growth,NCI-H322M lung; 10 µM unless noted,84.8%
same,growth,HOP-62 NSCLC; 10 µM unless noted,93.6%
same,growth,NCI-H460 lung; 10 µM unless noted,66%
same,growth,HOP-92 NSCLC; 10 µM unless noted,-18.1% (active)
same,growth,NCI-H522 lung,19.5%
same,growth,A549/ATCC NSCLC; 10 µM unless noted,62.6%
same,growth,786-0 renal; 10 µM unless noted,51.3%
same,growth,COLO 205 colon; 10 µM unless noted,41.4%
same,growth,DU-145 prostate; 10 µM unless noted,83.2%
same,growth,K-562 leukemia; 10 µM unless noted,20.6%
same,growth,MALME-3M melanoma; 10 µM unless noted,72.5%
same,growth,MDA-MB-231 breast; 10 µM unless noted,47.4%
same,growth,RXF 393 renal; 10 µM unless noted,20.6%
same,growth,SF-268 CNS; 10 µM unless noted,78%
same,growth,SF-295 CNS; 10 µM unless noted,50.6%
same,growth,SF-539 CNS; 10 µM unless noted,37.7%
same,growth,UACC-257 melanoma,43.7%
same,growth,M14 melanoma; 10 µM unless noted,51.3%
O=C(O)c1ccc2c3c(ncnc13)-c1ccccc1C2=O,growth,NCI-H23 lung; 10 µM unless noted,-76.7% (active)
same,growth,NCI-H226 lung; 10 µM unless noted,52.4%
same,growth,NCI-H322M lung; 10 µM unless noted,23.7%
same,growth,HOP-62 NSCLC; 10 µM unless noted,12.3%
same,growth,NCI-H460 lung; 10 µM unless noted,11.5%
same,growth,HOP-92 NSCLC; 10 µM unless noted,81%
same,growth,NCI-H522 lung,77.7%
same,growth,A549/ATCC NSCLC; 10 µM unless noted,-6.25% (active)
same,growth,786-0 renal; 10 µM unless noted,84.5%
same,growth,COLO 205 colon; 10 µM unless noted,54.7%
same,growth,DU-145 prostate; 10 µM unless noted,-100% (active)
same,growth,K-562 leukemia; 10 µM unless noted,74.5%
same,growth,MALME-3M melanoma; 10 µM unless noted,-68.6% (active)
same,growth,MDA-MB-231 breast; 10 µM unless noted,89.6%
same,growth,RXF 393 renal; 10 µM unless noted,73.5%
same,growth,SF-268 CNS; 10 µM unless noted,90%
same,growth,SF-295 CNS; 10 µM unless noted,62.3%
same,growth,SF-539 CNS; 10 µM unless noted,63.1%
same,growth,UACC-257 melanoma,37.8%
same,growth,M14 melanoma; 10 µM unless noted,-59% (active)
CN(C)C(=O)c1ccc(SC(=S)NCc2ccccc2)cc1,growth,NCI-H23 lung; 10 µM,109%
same,growth,NCI-H23 lung; 100 µM,5.21% (active)
same,growth,NCI-H226 lung; 10 µM,112%
same,growth,NCI-H226 lung; 100 µM,102%
same,growth,NCI-H322M lung; 10 µM,110%
same,growth,NCI-H322M lung; 100 µM,58.2%
same,growth,HOP-62 NSCLC; 10 µM,107%
same,growth,HOP-62 NSCLC; 100 µM,46.5%
same,growth,NCI-H460 lung; 10 µM,105%
same,growth,NCI-H460 lung; 100 µM,8.96% (active)
same,growth,HOP-92 NSCLC; 10 µM unless noted,-10.3% [100 µM] (active)
same,growth,NCI-H522 lung,-48.7% [100 µM] (active)
same,growth,A549/ATCC NSCLC; 10 µM,105%
same,growth,A549/ATCC NSCLC; 100 µM,34.4%
same,growth,786-0 renal; 10 µM,109%
same,growth,786-0 renal; 100 µM,-17.6% (active)
same,growth,COLO 205 colon; 10 µM,101%
same,growth,COLO 205 colon; 100 µM,-11.4% (active)
same,growth,DU-145 prostate; 10 µM,111%
same,growth,DU-145 prostate; 100 µM,10.1%
same,growth,K-562 leukemia; 10 µM,82.6%
same,growth,K-562 leukemia; 100 µM,3.9% (active)
same,growth,MALME-3M melanoma; 10 µM,108%
same,growth,MALME-3M melanoma; 100 µM,-12.7% (active)
same,growth,MDA-MB-231 breast; 10 µM,109%
same,growth,MDA-MB-231 breast; 100 µM,13.3%
same,growth,RXF 393 renal; 10 µM,108%
same,growth,RXF 393 renal; 100 µM,-72.4% (active)
same,growth,SF-268 CNS; 10 µM,124%
same,growth,SF-268 CNS; 100 µM,50.2%
same,growth,SF-295 CNS; 10 µM,119%
same,growth,SF-295 CNS; 100 µM,26.3%
same,growth,SF-539 CNS; 10 µM,102%
same,growth,SF-539 CNS; 100 µM,-62.3% (active)
same,growth,UACC-257 melanoma,18.4% [100 µM]
same,growth,M14 melanoma; 10 µM,103%
same,growth,M14 melanoma; 100 µM,-42% (active)
O=C(Nc1cccc(Br)c1)Oc1cccc2cccnc12,growth,NCI-H23 lung; 10 µM,106%
same,growth,NCI-H23 lung; 100 µM,-21% (active)
same,growth,NCI-H226 lung; 10 µM,106%
same,growth,NCI-H226 lung; 100 µM,63.1%
same,growth,NCI-H322M lung; 10 µM,117%
same,growth,NCI-H322M lung; 100 µM,84.9%
same,growth,HOP-62 NSCLC; 10 µM,102%
same,growth,HOP-62 NSCLC; 100 µM,50.1%
same,growth,NCI-H460 lung; 10 µM,104%
same,growth,NCI-H460 lung; 100 µM,8.11% (active)
same,growth,HOP-92 NSCLC; 10 µM,83%
same,growth,HOP-92 NSCLC; 100 µM,49.2%
same,growth,NCI-H522 lung,-56.9% [100 µM] (active)
same,growth,A549/ATCC NSCLC; 10 µM,99.1%
same,growth,A549/ATCC NSCLC; 100 µM,20.7%
same,growth,786-0 renal; 10 µM,94.9%
same,growth,786-0 renal; 100 µM,88.6%
same,growth,COLO 205 colon; 10 µM,117%
same,growth,COLO 205 colon; 100 µM,51.8%
same,growth,DU-145 prostate; 10 µM,115%
same,growth,DU-145 prostate; 100 µM,35.6%
same,growth,K-562 leukemia; 10 µM,109%
same,growth,K-562 leukemia; 100 µM,12.6%
same,growth,MALME-3M melanoma; 10 µM,114%
same,growth,MALME-3M melanoma; 100 µM,7.15% (active)
same,growth,MDA-MB-231 breast; 10 µM,98.4%
same,growth,MDA-MB-231 breast; 100 µM,15.1%
same,growth,RXF 393 renal; 10 µM,106%
same,growth,RXF 393 renal; 100 µM,55.6%
same,growth,SF-268 CNS; 10 µM,107%
same,growth,SF-268 CNS; 100 µM,20.9%
same,growth,SF-295 CNS; 10 µM,97.4%
same,growth,SF-295 CNS; 100 µM,9.21% (active)
same,growth,SF-539 CNS; 10 µM,97.1%
same,growth,SF-539 CNS; 100 µM,9.58% (active)
same,growth,UACC-257 melanoma,7.41% [100 µM] (active)
same,growth,M14 melanoma; 10 µM,99.4%
same,growth,M14 melanoma; 100 µM,16%

# Reference: PubChem BioAssay (NCI)
